We go through 15 compounds from PubChem BioAssay.

Structures are written as SMILES. For part of these data: Results with a measured potency or affinity are listed apart. The source made the active and inactive calls.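 Rule for the calls, unless noted: active = dose curve with midpoint inside tested range, moderate steepness, plateau gap beyond fit error, low compound glow and bead-link interference; inactive = the rest.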

Experiment [1] addresses Cell division control protein 42 homolog (Homo sapiens) (UniProt P60953). Nature of the experiment: activated mutant Cdc42 GTP-binding inhibitors, dose response, biochemical, multiplex bead flow cytometry, Bodipy-FL-GTP (AID 1333;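 active = fitted half-maximal concentration within the tested dose range, moderate curve steepness, a statistically real signal drop, and little compound fluorescence or tag-binding interference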). Background: Flow cytometry measures light scatter and fluorescence of single cells or particles in a stream.
Experiment [2] shares this target. Nature of the experiment: wildtype Cdc42 GTP-binding inhibitors, dose response, biochemical, multiplex bead flow cytometry, Bodipy-FL-GTP (AID 1334;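 active = fitted half-maximal concentration within the tested range, moderate curve steepness, significant signal drop, and little compound fluorescence or bead-linkage interference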). The following applies: bead-based flow cytometry, Bodipy-FL-GTP binding to GST-Cdc42; at 100 µM (top of the series) unless noted.
Experiment [3] addresses GTPase HRas (Homo sapiens) (UniProt P01112). Nature of the experiment: inhibitors of GTP binding to wildtype Ras, dose response, biochemical, multiplex bead flow cytometry (AID 1335;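 active = fitted half-maximal concentration within 10 nM to 100 µM, steepness 0.5 to 2, significant signal drop, low assay interference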). To be noted: bead-based flow cytometry, Bodipy-GTP binding to GST-Ras; at 100 µM (top of the series) unless noted.
The subject of experiment [4] is Ras-related protein Rab-7a (dog), GTP binding. Kind of experiment: Rab7 GTP binding inhibitors, potency, dose response, biochemical, wildtype, multiplex bead flow cytometry (AID 1336; call rule not given here).
Experiment [5] deals with Ras-related C3 botulinum toxin substrate 1 (Homo sapiens) (UniProt P63000). Kind of experiment: wildtype Rac1 GTP binding inhibitors, dose response, biochemical, multiplex bead flow cytometry (AID 1340). To be noted: GST-Rac1 beads, Bodipy-FL-GTP binding; at 100 µM (top of the series) unless noted.
In experiment [6] the target is GTPase HRas (Homo sapiens) (UniProt P01112). Nature of the experiment: activated Ras mutant GTP binding inhibitors, dose response, biochemical, multiplex bead flow cytometry (AID 1341;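 active = dose-response curve with midpoint inside the tested range, moderate steepness, significant amplitude and little compound fluorescence or bead-attachment interference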;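 note: GST-tagged constitutively activated Ras mutant immobilized on beads and multiplexed with other GTPases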).
Sequence of GTPase HRas (Homo sapiens) (P01112 whole entry, looked up): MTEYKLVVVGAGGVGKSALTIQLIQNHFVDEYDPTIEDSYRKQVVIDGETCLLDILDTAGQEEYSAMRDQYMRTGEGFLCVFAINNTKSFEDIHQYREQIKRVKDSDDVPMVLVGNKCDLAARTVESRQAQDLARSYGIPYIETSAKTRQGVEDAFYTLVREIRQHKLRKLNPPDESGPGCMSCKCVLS

Sequence of Cell division control protein 42 homolog (Homo sapiens) (P60953 whole entry, looked up): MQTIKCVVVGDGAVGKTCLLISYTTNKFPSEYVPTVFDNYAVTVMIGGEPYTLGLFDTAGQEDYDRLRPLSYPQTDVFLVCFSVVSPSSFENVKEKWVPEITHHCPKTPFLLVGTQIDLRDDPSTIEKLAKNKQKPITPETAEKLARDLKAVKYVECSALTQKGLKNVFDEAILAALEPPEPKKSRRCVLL

`COc1ccc(Nc2ccccc2C(=O)O)cc1`: the compound was called inactive in experiment [1], in experiment [4] and in experiment [6]. Besides, the fluorescence, percent of control (lower = inhibition) in experiment [2] was 45.2%. This compound also came in with a GTP binding, percent of control in experiment [3] of 92.5%. The compound further yielded a GTP binding signal, raw median fluorescence (lower = inhibition) (MCF (arbitrary fluorescence units)) in experiment [5] of 262.

`COc1cc(/C=N/Nc2ccc(S(N)(=O)=O)cc2)cc(OC)c1OC`: the compound was called inactive in experiment [1], in experiment [4] and in experiment [6]. This compound also came in with a fluorescence, percent of control (lower = inhibition) in experiment [2] of 31.7%. In experiment [3], the GTP binding, percent of control worked out at 75.4%. This compound had a GTP binding signal, raw median fluorescence (lower = inhibition) (MCF (arbitrary fluorescence units)) in experiment [5] of 175.

As to `O=C(O)c1cccc(NCc2ccc3c(c2)OCO3)c1`, the result in experiment [1], in experiment [4] and in experiment [6] was inactive. The same compound gave a fluorescence, percent of control (lower = inhibition) in experiment [2] of 64.9%. In experiment [3], this compound yielded a GTP binding, percent of control of 88.8%. Further, in experiment [5], the GTP binding signal, raw median fluorescence (lower = inhibition) (MCF (arbitrary fluorescence units)) was determined as 41.9.

As for `Cc1cc(C)n2nc(SCCOc3ccc(F)cc3)nc2n1`, the result in experiment [1], in experiment [4] and in experiment [6] was inactive. In experiment [2], this compound returned a fluorescence, percent of control (lower = inhibition) of 42.7%. Also, the GTP binding, percent of control in experiment [3] was determined as 78.4%. For the same compound, the GTP binding signal, raw median fluorescence (lower = inhibition) (MCF (arbitrary fluorescence units)) in experiment [5] was found to be 166.

On to `COc1cccc2c1c(C(=O)O)cn2CCOc1ccccc1C`, for which the result in experiment [1], in experiment [4] and in experiment [6] was inactive. The compound also gave a fluorescence, percent of control (lower = inhibition) in experiment [2] of 58.5%. The same compound registered a GTP binding, percent of control in experiment [3] of 212%. The GTP binding signal, raw median fluorescence (lower = inhibition) (MCF (arbitrary fluorescence units)) in experiment [5] stood at 55.1.

As to `CCOC(=O)Cn1nnnc1C(CC)N(Cc1cccs1)Cc1cc2ccc(OC)cc2[nH]c1=O` (stereo not given), the compound was classed as inactive in experiment [1], in experiment [4] and in experiment [6]. The compound also had a fluorescence, percent of control (lower = inhibition) in experiment [2] of 97.8%. The compound further registered a GTP binding, percent of control in experiment [3] of 173%. Besides, in experiment [5], the GTP binding signal, raw median fluorescence (lower = inhibition) (MCF (arbitrary fluorescence units)) came out at 194.

With `CCOc1cc(/C=C2/SC(=S)NC2=O)ccc1OC(=O)c1ccco1`, the compound was called inactive in experiment [1], in experiment [4] and in experiment [6]. In experiment [2], the fluorescence, percent of control (lower = inhibition) is 33.4%. Besides, the GTP binding, percent of control in experiment [3] was found to be 83.7%. In experiment [5], this compound gave a GTP binding signal, raw median fluorescence (lower = inhibition) (MCF (arbitrary fluorescence units)) of 208.

As to `O=c1[nH]cnc2c1C(c1ccccc1[N+](=O)[O-])c1c(nc[nH]c1=O)O2`, the compound was called inactive in experiment [1], in experiment [4] and in experiment [6]. This compound registered a fluorescence, percent of control (lower = inhibition) in experiment [2] of 38.6%. The GTP binding, percent of control in experiment [3] came to 50%. The compound also displayed a GTP binding signal, raw median fluorescence (lower = inhibition) (MCF (arbitrary fluorescence units)) in experiment [5] of 113.

For `COc1cc(N=c2oc3c(C)ncc(CO)c3cc2C(N)=O)cc(OC)c1OC`, the compound was called inactive in experiment [1], in experiment [4] and in experiment [6]. The same compound gave a fluorescence, percent of control (lower = inhibition) in experiment [2] of 26.9%. In experiment [3], this compound gave a GTP binding, percent of control of 58.2%. In addition, in experiment [5], the GTP binding signal, raw median fluorescence (lower = inhibition) (MCF (arbitrary fluorescence units)) amounted to 139.

Turning to `Cc1ccc(NS(=O)(=O)c2cc(NC(=O)c3ccc4c(c3)NC(=O)CS4)ccc2Cl)c(C)c1`, the compound was called inactive in experiment [1], in experiment [4] and in experiment [6]. For the same compound, in experiment [2], the fluorescence, percent of control (lower = inhibition) turned out to be 36.1%. This compound also came in with a GTP binding, percent of control in experiment [3] of 86.2%. This compound had a GTP binding signal, raw median fluorescence (lower = inhibition) (MCF (arbitrary fluorescence units)) in experiment [5] of 282.

For `Cc1ccc(Nc2ncccc2C(=O)O)cc1`, the result in experiment [1], in experiment [4] and in experiment [6] was inactive. In experiment [2], this compound yielded a fluorescence, percent of control (lower = inhibition) of 58.7%. Further, the GTP binding, percent of control in experiment [3] was 85.1%. In addition, in experiment [5], the GTP binding signal, raw median fluorescence (lower = inhibition) (MCF (arbitrary fluorescence units)) amounted to 31.3.

Turning to `COCCOC(=O)c1c(C)oc2ccc(OC(=O)c3ccc4c(c3)OCO4)cc12`, the outcome in experiment [1], in experiment [4] and in experiment [6] was inactive. Also, the fluorescence, percent of control (lower = inhibition) in experiment [2] is 31.7%. Moreover, the GTP binding, percent of control in experiment [3] came out at 83.9%. In experiment [5], the GTP binding signal, raw median fluorescence (lower = inhibition) (MCF (arbitrary fluorescence units)) was determined as 262.

Regarding `O=C1Nc2ccc(Br)cc2C12NNc1ccccc1O2` (stereo not given), the compound was classed as inactive in experiment [1], in experiment [4] and in experiment [6]. In experiment [2], this compound showed a fluorescence, percent of control (lower = inhibition) of 33%. The compound also returned a GTP binding, percent of control in experiment [3] of 77.8%. In experiment [5], this compound yielded a GTP binding signal, raw median fluorescence (lower = inhibition) (MCF (arbitrary fluorescence units)) of 182.

For `Cn1c(=O)cc(N2CCOCC2)[nH]c1=O`, the outcome in experiment [1], in experiment [4] and in experiment [6] was inactive. For the same compound, the fluorescence, percent of control (lower = inhibition) in experiment [2] is 37.4%. Moreover, in experiment [3], the GTP binding, percent of control amounted to 84.8%. For the same compound, the GTP binding signal, raw median fluorescence (lower = inhibition) (MCF (arbitrary fluorescence units)) in experiment [5] came to 262.

On to `COc1ccccc1OCCn1cc(C(=O)O)c2ccc(C)cc21`, for which the call in experiment [1], in experiment [4] and in experiment [6] was inactive. The same compound returned a fluorescence, percent of control (lower = inhibition) in experiment [2] of 47.9%. Moreover, in experiment [3], the GTP binding, percent of control worked out at 184%. In addition, the GTP binding signal, raw median fluorescence (lower = inhibition) (MCF (arbitrary fluorescence units)) in experiment [5] was 55.5.
